Source: PubChem BioAssay (EPA / NIEHS)
Records with an inconclusive call do not appear. Active and inactive are the calls of the source. Rule for the calls: active = hit-call score of the fitted dose curve at least 0.9, where 1 is the maximum; inconclusive = response in the unintended direction; inactive = score below 0.9.

Target: Androgen receptor (Homo sapiens) (UniProt P10275)
Assay: ATG_AR_TRANS: Attagene TRANS-FACTORIAL HepG2 Assay for human Androgen Receptor (AR) (AID 2282973)
Conditions: HepG2 Attagene TRANS-FACTORIAL AR reporter transcription
Summary of the method: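 Readout is reporter transcript abundance, quantified by fluorescent RT-PCR products separated on capillary electrophoresis. Human HepG2 liver cells carried transiently transfected NR-Gal4 chimera plus GAL4-UAS reporter constructs and were dosed for 24 h; activity scored upward versus DMSO.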

Androgen receptor (Homo sapiens), sequence (P10275 whole entry, looked up): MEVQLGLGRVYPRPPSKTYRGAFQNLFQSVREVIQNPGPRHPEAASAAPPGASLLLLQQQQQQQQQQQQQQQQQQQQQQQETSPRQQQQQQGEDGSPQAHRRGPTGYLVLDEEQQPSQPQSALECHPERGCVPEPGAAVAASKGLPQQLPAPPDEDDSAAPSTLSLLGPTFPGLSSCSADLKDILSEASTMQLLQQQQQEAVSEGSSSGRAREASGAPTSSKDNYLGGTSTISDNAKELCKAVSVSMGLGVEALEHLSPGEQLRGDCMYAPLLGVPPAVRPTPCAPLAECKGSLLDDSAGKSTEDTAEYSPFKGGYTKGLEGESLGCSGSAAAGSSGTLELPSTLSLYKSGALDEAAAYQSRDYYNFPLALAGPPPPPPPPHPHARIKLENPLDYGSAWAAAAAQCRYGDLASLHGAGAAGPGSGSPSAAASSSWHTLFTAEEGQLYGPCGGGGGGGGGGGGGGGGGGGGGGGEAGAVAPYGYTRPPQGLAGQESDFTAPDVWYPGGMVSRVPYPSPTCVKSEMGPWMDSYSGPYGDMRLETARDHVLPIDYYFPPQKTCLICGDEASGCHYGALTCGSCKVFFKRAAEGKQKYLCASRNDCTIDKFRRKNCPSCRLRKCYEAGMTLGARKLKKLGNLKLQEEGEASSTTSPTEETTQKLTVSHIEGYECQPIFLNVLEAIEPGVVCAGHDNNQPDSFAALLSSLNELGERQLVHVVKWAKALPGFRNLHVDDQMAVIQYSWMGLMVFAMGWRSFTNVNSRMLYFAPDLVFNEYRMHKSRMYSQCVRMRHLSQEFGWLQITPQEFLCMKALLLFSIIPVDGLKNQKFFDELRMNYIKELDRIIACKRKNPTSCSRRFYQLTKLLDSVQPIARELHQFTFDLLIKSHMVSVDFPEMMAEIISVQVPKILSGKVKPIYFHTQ

| Compound | outcome |
| --- | --- |
| C=CC(=O)OCCC(F)(F)C(F)(F)C(F)(F)C(F)(F)F | inactive |
| O=P(O)(O)OCCC(F)(F)C(F)(F)C(F)(F)C(F)(F)C(F)(F)C(F)(F)F | inactive |
| C=CCOCC(O)CCl (stereo not given) | inactive |
| CC(=O)CC(C)C | inactive |
| O=C(Cl)c1ccc(Cl)cc1Cl | inactive |
| OCCN(CCO)c1cccc(Cl)c1 | inactive |
| C=CC(=O)OCCOC1C2CCC1C1CC=CC12 (stereo not given) | inactive |
| CCO[Si](C)(C)OCC | inactive |
| CCCCCCOC(=O)c1ccccc1O | inactive |
| O=C1CCCCC1 | inactive |
| O=Nc1ccc(Nc2ccccc2)cc1 | inactive |
| NC(C(F)(F)F)C(F)(F)F | inactive |
| CCOc1nc(F)cc2nc(S(=O)(=O)Nc3c(Cl)cccc3C(=O)OC)nn12 | inactive |
| CSc1ccc(O)cc1C | inactive |
| COC(=O)c1cccnc1 | inactive |
| CC1=CC(=O)c2ccccc2C1=O | inactive |
| O=CC(F)(F)C(F)(F)C(F)(F)F | inactive |
| O=C(NCc1ncc(C(F)(F)F)cc1Cl)c1c(Cl)cccc1Cl | inactive |
| NC(=O)C(F)(F)C(F)(F)C(F)(F)C(F)(F)F | inactive |
| C[C@H]1O[C@@H](O[C@H]2[C@@H](O)C[C@H](O[C@H]3[C@@H](O)C[C@H](O[C@H]4CC[C@@]5(C)[C@H](CC[C@@H]6[C@@H]5C[C@@H](O)[C@]5(C)[C@@H](C7=CC(=O)OC7)CC[C@]65O)C4)O[C@@H]3C)O[C@@H]2C)C[C@H](O)[C@@H]1O | inactive |

| Compound | outcome |
| --- | --- |
| CC1(C)C2=CCCC(C)(C)[C@]23CC[C@H]1C3 | inactive |
| CCCOCCOCCOCCO | inactive |
| CCCCCCCCSCCO | inactive |
| C=COCCCC | inactive |
| CC(C)(C)c1n[nH]c(=O)n(N)c1=O | inactive |
| COc1ccc(CCO)cc1 | inactive |
| NC(=O)OCC(COC(N)=O)c1ccccc1 | inactive |
| CC=CC(=O)OCC(C)C | inactive |
| FC(F)(F)C1(F)C(F)(F)C(F)(F)C(F)(F)C1(F)F | inactive |
| CCCCCCS | inactive |
| Cc1ccc(N(C)C)cc1 | inactive |
| CC(c1cc2ccccc2s1)N(O)C(N)=O (stereo not given) | inactive |
| C[Si]1(C)O[Si](C)(C)O[Si](C)(C)O1 | inactive |
| CCCCCCOc1ccc(O)cc1 | inactive |
| Nc1nc2ccc([N+](=O)[O-])cc2s1 | inactive |
| O=c1cc(-c2ccccc2)oc2ccc3ccccc3c12 | inactive |
| CCCCC(CC)COC(=O)/C=C/c1ccc(OC)cc1 (stereo not given) | inactive |
| Cc1c(C(=O)c2c[nH]n(C)c2=O)ccc(S(C)(=O)=O)c1C1=NOCC1 | inactive |
| CC(C)[C@@H]1CC[C@@H](C)C[C@H]1O | inactive |
| COc1cc(C=O)ccc1O | inactive |
